# High-throughput results: PubChem, National Center for Advancing Translational Sciences (NCATS)
# In the library only some 11% were active in any assay of this set; here they are far more common.
# PNC assembly inh: perinucleolar compartment assembly inhibition; activity change (PNC), negative = inhibition, % at 10 µM; PC3M PTB-GFP, PNC prevalence imaging, 16 h; hits give low values; actives 3.1% (n = 140,000); AID 2417;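 active means readout at or below -70, meaning at least 70% loss of cells showing the perinucleolar compartment, a nuclear body marking cancer cells; inconclusive means readout between -30 and a set limit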;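 further: plate controls were DMSO wells for no effect and camptothecin positive control wells for full effect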
#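 Read-out is percentage of cells bearing a perinucleolar compartment, from automated 20x imaging of fixed, Hoechst-stained PC3M PTB-GFP cells. Cells were seeded 4 h, then exposed 16 h to compound (23 nl of library stock) in duplicate plates.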
# HPGD inh: HPGD (human) dehydrogenase inhibition; P15428; purified HPGD, NADH fluorescence kinetic, PGE2 substrate; Potency, µM, without a hit: top-dose activity change, negative = inhibition, actives largely listed as inhibitors; actives 4.3% (n = 150,000); AID 894; active means well fitted inhibition curve with a large enough effect, not every such curve was filed as active; inconclusive means small, poorly fitted or top-dose-only effect, or another doubt; inactive means no such curve, though single readings can be large or run the other way; further: potency means the concentration at half of the fitted maximal effect
# Target sequence (P15428 whole entry, looked up): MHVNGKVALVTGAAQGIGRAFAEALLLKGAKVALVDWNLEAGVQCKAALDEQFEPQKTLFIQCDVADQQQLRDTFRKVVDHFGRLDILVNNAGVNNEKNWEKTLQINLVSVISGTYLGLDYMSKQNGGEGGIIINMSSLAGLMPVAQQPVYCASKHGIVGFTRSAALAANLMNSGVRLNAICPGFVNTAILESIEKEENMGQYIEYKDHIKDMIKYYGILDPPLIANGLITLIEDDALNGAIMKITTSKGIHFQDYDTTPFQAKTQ
#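 20 nM HPGD preincubated 15 min at room temperature with compound in 50 mM Tris-HCl pH 8, 0.01% Tween 20. Started with 1 mM NAD+ and 30 uM prostaglandin E2; NADH fluorescence (360/450 nm) read 5 times over 30-s intervals, last minus first.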
# IMPase Li cell: cell-permeable IMPase inhibitors with lithium potentiation; Potency, µM (top dose mostly 59.4 µM), for the others: at the highest dose activity, negative = IMPase inhibition, actives largely listed as inhibitors; CHO-M1 cells, IP1 TR-FRET (IP-One), carbachol + lithium; actives 0.35% (n = 210,000); AID 1457;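 further: IP1 builds up when IMPase is blocked and the TR-FRET signal falls; potency means the concentration at half of the fitted maximal effect; plate controls were basal vehicle for no effect and high inhibitor control for full effect; nearly all actives have a fitted effect of over 50% in size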
#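 Test compounds were applied to CHO-M1 cells previously cultured for 16–30 h at 2000 per well. A small lithium amount accompanied them; after 30 min at 37C, IP1 was quantified by TR-FRET.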
# IMPase cell inh: IMPase inhibition in cells. 120,000 tested, under 10 active. CHO-M1 cells, IP1 accumulation, HTRF TR-FRET ratio. inhibition (IP1 accumulation), % at 46.1 µM. P97697; active means well fitted curve in the direction sought with a large enough effect in the signal ratio, not every such curve was filed as active; inconclusive means small, poorly fitted or top-dose-only effect, or a change in a side signal; inactive means no such curve, though single readings can be large or run the other way; the % refers to the signal ratio;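 further: cells stimulated with carbachol in lithium chloride buffer; plate controls were DMSO basal wells for no effect and reference inhibitor wells for full effect; higher means more IMPase inhibition seen as more IP1 and lower FRET ratio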
# Target sequence (P97697 whole entry, looked up): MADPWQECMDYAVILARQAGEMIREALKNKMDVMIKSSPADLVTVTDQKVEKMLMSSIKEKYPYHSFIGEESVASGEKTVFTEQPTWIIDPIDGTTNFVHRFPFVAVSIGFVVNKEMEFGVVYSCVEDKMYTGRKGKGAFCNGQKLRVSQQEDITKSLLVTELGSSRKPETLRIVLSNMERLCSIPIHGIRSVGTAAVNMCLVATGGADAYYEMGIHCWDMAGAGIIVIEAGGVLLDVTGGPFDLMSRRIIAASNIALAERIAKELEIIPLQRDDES
#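 In this qHTS, compounds (final up to 46 uM) act on CHO-M1 cells that are then activated through the M1 receptor with carbachol, in pH 7.4 buffer containing 50 mM LiCl, for 30 min. IP1 accumulation is quantified by the IP-One immunoassay.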
# ALDH1A1 inh: blocks purified human ALDH1A1 activity; Purified ALDH1A1, NADH fluorescence, propionaldehyde substrate; P00352; actives 7.3% (n = 220,000); Potency, µM (titrated, usually from 75.3 µM), for the others: top-dose activity, negative = inhibition, hits mostly inhibitors; active means well fitted inhibition curve with a large enough effect, not every such curve was filed as active; inconclusive means small, poorly fitted or top-dose-only effect, or another doubt; inactive means no such curve, though single readings can be large or run the other way;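 further: potency means the concentration at half of the fitted maximal effect; plate controls were no enzyme wells and a reference inhibitor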
# 12-hLO inh: inhibitors of human 12-lipoxygenase (ALOX12) | P18054 | purified 12-hLO, xylenol orange hydroperoxide absorbance | Potency, µM (highest dose often 57.1 µM), for the others: at the highest dose activity change, negative = inhibition, most hits filed as inhibitors | actives 0.12% (n = 150,000) | AID 1452; further: potency means the concentration at half of the fitted maximal effect; nearly all actives have a fitted effect of over 55% in size
#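 Purified human 12hLO (150 nM final) was preincubated with compounds for 15 min at room temperature in 25 mM Hepes pH 7.0, 0.01% Triton X-100, then reacted with 40 uM arachidonic acid for 30 min. Hydroperoxide was detected with ferrous iron/xylenol orange.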
# Numbers without * were called inactive; ? = inconclusive; · = no result given; [ ] = remark or other dose. Unless noted, the call rests on the fitted dose curve; in most records, active means well fitted curve in the direction sought with a large enough effect; inconclusive means small, poorly fitted or top-dose-only effect, or another doubt; inactive means no such curve, though single readings can be large; an effect the other way counts as inactive or inconclusive. Unless noted, on the % scale 0 is the no-effect control and ±100 the full control effect.
SMILES,PNC assembly inh,HPGD inh,IMPase Li cell,IMPase cell inh,ALDH1A1 inh,12-hLO inh
Cc1cccc(N(CC(=O)NCCSc2ccc(Cl)cc2)S(C)(=O)=O)c1C,·,·,·,-2,·,·
CCCn1c(SCC(=O)c2cc(OC)ccc2OC)nnc1-c1ccco1,?,-10%,4%[38.3 µM],5,7%,-7%
O=C(/C=C(\c1ccc(Cl)cc1)n1cncn1)c1ccc(Cl)cc1,-18,-24%,17%[38.3 µM],8,2.2µM*,-3%
Cc1oc2nc(SCC(=O)N3CCCCC3)nc(N)c2c1C,4,1.4µM*,2%,·,?,-2%
C1CCc2nnc(-c3nnc4n3CCCCC4)n2CC1,-19,-8%,31%[38.3 µM],1,6%,3%
O=C(NCc1ccco1)c1ccc(S(=O)(=O)N2CCOCC2)cc1,106,16µM*,-4%[38.3 µM],5,16µM*,-1%
COCCNC(=O)CSCc1nc(-c2ccc(SC)cc2)oc1C,-89*,?,-18%[38.3 µM],-4,?,5%
COCC1C2CC[C@H]3C(OCc4ccc(F)cc4C(F)(F)F)OC[C@]4(C)[C@H]3C2=C(CN4C(=O)OC(C)(C)C)[C@H](C)C1COC (stereo partly drawn),·,-10%,-2%,·,-4%,-2%
Cc1nc2ccccn2c1C(=O)NN,23,·,·,-2,2.2µM*,3%
COCC(=O)N1CCC2(CCN(Cc3ccccc3OC)CC2)CC1,·,1%,29%,·,9%,3%
CCn1nnnc1-c1ccc(OC)c(S(=O)(=O)Nc2ccc(OC)cc2)c1,-3,-16%,12%[38.3 µM],-5,0.11µM*,0%
CCOc1cc(-c2nc(-c3ccc(-c4ccccc4)nc3OCC)no2)cc(OCC)c1OCC,·,·,·,2,·,·
COC(=O)CSc1nnc(CNC(=O)c2ccccc2OC)n1C,-88*,-6%,-7%[38.3 µM],?,-3%,-2%
Cn1c(CCNC(=O)c2cccs2)nnc1SCC(=O)N1CCN(c2ccccc2)CC1,?,1%,23%[38.3 µM],7,28µM*,4%
N#Cc1nc(COc2ccccc2Cl)oc1N1CCCCCC1,-122*,-25%,19%,-4,?,6%
Cc1ccc2sc(C)[n+](CCC(C)S(=O)(=O)[O-])c2c1 (stereo not drawn),7,-3%,-2%,·,6%,-4%
COc1cccc(Cn2c(OCC3CCCO3)nc3c2c(=O)n(C)c(=O)n3C)c1 (stereo not drawn),-24,-11%,-2%,·,7.1µM*,-3%
COc1ccc(CCn2c(C)ccc2C)cc1OC,-100*,-18%,6%,4,-7%,-9%
O=C(CSC(=S)N1CCCC1)c1cc(Br)cc(Br)c1O,·,·,-4%,·,16µM*,·
N/C(=N\OC(=O)COc1ccc([N+](=O)[O-])cc1)c1ccncc1,·,·,-4%,·,8%,·
Cc1ccc(NC(=O)CCN2C(=O)CSC2=O)cc1,-17,-9%,3%,1,-4%,0%
O=C(NCCC[N+]1=CC=N[C@H]1c1ccccc1)N1CCCc2nc(-c3ccc(Br)cc3)ccc21,·,·,·,·,-6%[13.5 µM],·
C[C@H](NS(=O)(=O)c1ccccc1F)C(=O)OCC(=O)N1CCc2ccccc21,-93*,5%,7%[38.3 µM],-5,?,-2%
Nc1cc(Br)c(N)c(Br)c1,-93*,-1%,12%[38.3 µM],5,0%,-2%
COc1cccc(C(=O)CN2CCN(S(=O)(=O)c3cccc([N+](=O)[O-])c3)CC2)c1,2,-10%,0%,1,18µM*,-3%
SMILES,PNC assembly inh,HPGD inh,IMPase Li cell,IMPase cell inh,ALDH1A1 inh,12-hLO inh
Fc1ccc(NC(=S)Nc2ccccc2Cl)cc1,·,·,1%,·,-2%,·
S=c1nc[nH]c2c1cnn2-c1ccccc1,·,·,·,·,3.2µM*,·
O=C(NCCN1C(=O)C2C3C=CC(C3)C2C1=O)Nc1ccccc1 (stereo not drawn),30,-13%,-5%[38.3 µM],-5,13µM*,5%
N#CC1=C2SCC(O)(c3ccccc3)N2C(=O)CC1c1ccccc1F (stereo not drawn),0,-15%,-11%[38.3 µM],5,?,-6%
Cc1occc1C(=O)N/N=C/C1=C(N2CCOCC2)C(=C\c2ccc(Cl)cc2)/CC1,-17,-5%,-6%,3,?,0%
CC1CC[C@@]2(C(=O)O)CCC3(C)C(=CCC4[C@]5(C)CC(O)C(O)[C@](C)(CO)C5C(O)C[C@@]43C)C2C1C (stereo partly drawn),·,-11%,22%,·,0%,-1%
COc1ccccc1-n1cnnc1SCC(=O)Nc1cc(C)on1,·,·,-3%,·,5µM*,·
